HTT-AS promoter: HTT-AS promoter activation; HEK293 HTT-AS promoter firefly luciferase reporter, 24 h; response scale: percent change from vehicle, -100% = no light; 48,000 compounds, 0.24% hits; AID 1508624; Potency, µM (highest dose often 57.5 µM), for inactives: at the highest dose activity change, positive = activation, usual class: activators; further: nearly all actives have a fitted effect of over 55% in size
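HEK293 cells carrying firefly luciferase reporters were seeded at 2,500 per well in Opti-MEM and cultured for 24 h. They were then treated with compounds at up to 57.5 uM final for 24 h at 37 degrees C before Dual-Glo luminescence readout.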
NTMT1 inhibitor: NTMT1 methyltransferase inhibition | Q9BV86 | NTMT1 MTase-Glo SAH luminescence, purified enzyme | Potency, µM (top dose mostly 114 µM), for inactives: at the highest dose activity change, negative = inhibition, most hits filed as inhibitors | 59,000 compounds, 2.5% hits;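 further: plate controls were DMSO vehicle for no effect and no enzyme for full effect; nearly all actives have a fitted effect of over 65% in size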
Target sequence (Q9BV86 whole entry, looked up): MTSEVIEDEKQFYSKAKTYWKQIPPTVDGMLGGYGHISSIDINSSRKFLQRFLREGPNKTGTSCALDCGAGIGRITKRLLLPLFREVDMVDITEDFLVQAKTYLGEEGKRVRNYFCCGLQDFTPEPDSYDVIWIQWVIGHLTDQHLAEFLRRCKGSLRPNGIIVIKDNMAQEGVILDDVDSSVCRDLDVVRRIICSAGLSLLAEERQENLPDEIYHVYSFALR
HTT promoter inh: inhibitors of huntingtin promoter activity; HEK293 HTT promoter firefly luciferase reporter, 24 h; AID 1508623; 48,000 compounds, 0.93% hits; Potency, µM (titrated, usually from 57.5 µM), for inactives: top-dose activity change, negative = inhibition, most hits filed as inhibitors; further: nearly all actives have a fitted effect of over 50% in size
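HEK293 luciferase promoter-reporter cells (2,500/well) plated 24 h, then compounds added at up to 57.5 uM final for 24 h at 37 °C. Firefly luminescence by Dual-Glo, normalized to vehicle (0%) and zero RLU (-100%).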
The depositor's hits bear a star; ? = inconclusive; · = no result given; ! = not active in a repeat; [ ] = remark or other dose. Most compounds without a hit are left out; they make up all but 2.4% or so of the library. The call rests on the fitted dose curve; in most records, active means well fitted curve in the direction sought with a large enough effect; inconclusive means small, poorly fitted or top-dose-only effect, or another doubt; inactive means no such curve, though single readings can be large; an effect the other way counts as inactive or inconclusive. Potency means the concentration at half of the fitted maximal effect.

SMILES | HTT-AS promoter | NTMT1 inhibitor | HTT promoter inh
O=C(NC1CCCc2c1cnn2-c1ccc(F)cc1F)c1ccn[nH]1 (stereo not given) | · | -4% | ·
Cc1ccc(C(=O)CSc2nc(C)cc(C)c2C(=O)Nc2cccc(C)c2)cc1 | -14% | 50µM* | ?
COC(=O)C#Cc1ccc([N+](=O)[O-])cc1 | · | 0% | ·
O=C1Cc2cc(S(=O)(=O)N3CCN(c4ccc(F)cc4)CC3)ccc2N1 | · | -5%[228 µM] | ·
CC1CC(O)CC(C)(C)C1(O)CCO (stereo not given) | · | 1% | ·
N#C/C(=C\c1ccc(-c2ccc(Cl)c(C(=O)O)c2)o1)c1nc2ccccc2[nH]1 | 5% | ? | 8%
Oc1ccc(Nc2ccccc2F)c2cccnc12 | · | 28µM* | ·
Cc1nc2cc(-c3cccc(F)c3)nn2c(C)c1CCC(=O)N1CCN(c2ccc(F)cc2)CC1 | -61% | -10% | ?
N#Cc1ccc(Cn2cncc2CN2CCN(c3cccc(Cl)c3)C(=O)C2)cc1 | · | -17% | ·
CCOC(=O)c1cnn(-c2ccc(C(=O)Nc3cc(OC)c(OC)c(OC)c3)cc2)c1N | -17% | 89µM* | -19%
CC(=O)c1cccc(NS(=O)(=O)c2cccc(S(=O)(=O)c3ccc(Br)cc3)c2)c1 | -54% | -7% | 32µM*
COCOC1CCC(C(=O)Nc2ccc([S+](=O)([O-])Nc3nccs3)cc2)CC1 (stereo not given) | · | 15% | ·
COc1cccc(Cn2cnc3c2c(=O)n(C)c(=O)n3C)c1 | -51% | 26% | 14µM*
CN[C@@H]1C[C@H]2O[C@@](C)([C@@H]1OC)n1c3ccccc3c3c4c(c5c6ccccc6n2c5c31)C(=O)N[C@H]4O | · | -9%[29.8 µM] | ·
Oc1ccc2ccccc2c1SSc1c(O)ccc2ccccc12 | -22% | 8.9µM*! | ?
CC(C)C1=CCC(C)(O)C(OC2OC(CO)C(O)C(O)C2O)C1 (stereo not given) | · | -1%[29.8 µM] | ·
Fc1cc(Nc2nc(-c3ccncc3)nc3ccccc23)ccc1-c1ccncc1 | · | -1% | ·
Cc1ccc(S(=O)(=O)Nc2ccc(Br)cc2C(=O)Nc2nc(-c3ccccc3)cs2)cc1 | · | -15% | ·
CCCC(CCC)C(=O)NCc1ccc2c(cnn2-c2ccccc2OC)c1 | · | 4%[57.5 µM] | ·
CC1(C)CCC(C)(C)c2cc(C3(c4ccc(C(=O)O)cc4)OCCO3)ccc21 | · | 5%[57.5 µM] | ·
CC1OC(OC2C(CO)OC(OCC3OC(OC(=O)C45CCC(C)(C)CC4C4=CCC6C7(C)CCC(OC8OC(C(=O)O)C(O)C(OC9OC(CO)C(O)C(O)C9O)C8O)C(C)(C)C7CCC6(C)C4(C)CC5)C(O)C(O)C3O)C(O)C2O)C(O)C(O)C1O (stereo not given) | · | 0%[6.45 µM] | ·
CCCc1ccc(OCC(=O)Nc2sc3c(c2C(=O)OC)CCCCC3)cc1 | -11% | 89µM* | -6%
CC(C)(C)c1ccc(-c2nc(SCCCOc3ccccc3)n3[nH]c(=O)cc3n2)cc1 | -27% | ? | -27%
CN(C)c1ccc(CNc2nc(-c3ccccc3C(F)(F)F)nc3ccccc23)cc1 | · | 21% | ·
N#Cc1cc(NC(=O)C(=O)O)c(Cl)c(NC(=O)C(=O)O)c1 | -2% | 16µM* | 3%
SMILES | HTT-AS promoter | NTMT1 inhibitor | HTT promoter inh
Oc1ccc(CNc2ccccn2)c2cccnc12 | · | 9% | ·
CC(/C=C/[C@@H]1C[C@]1(C)c1ccc2c(c1)C(C)(C)CCC2(C)C)=C\C(=O)O | · | -3% | ·
Cc1ccccc1CNC(=O)c1ccc2[nH]c(C)c(C)c2c1 | -10% | 79µM* | 3%
COc1cc(CNc2ncnc3ccc(-c4c(C)noc4C)cc23)cc(OC)c1OC | · | 7% | ·
Cc1cccc(N2CCN(c3ncnc4onc(C)c34)CC2C)c1 (stereo not given) | -93% | -6% | 13µM*
COc1cc2c(NC3CCN(C(C)C)CC3)nc(N3CCC(F)(F)CC3)nc2cc1OCCCN1CCCC1 | · | -24%[57.5 µM] | ·
COc1ccc(CCN2CC(C(=O)NCCc3ccccc3)CC2=O)cc1OC (stereo not given) | 4% | 0% | 12%
CC(=O)N1CCN(C(=O)COC(=O)c2ccc([S+](C)(=O)[O-])c([N+](=O)[O-])c2)CC1 | · | 13%[57.5 µM] | ·
Cc1ccc(CCNc2ncnc3onc(C)c23)cc1 | -36% | -5% | ?
O=C(Nc1cccc(Nc2cc(Nc3cccc(C(F)(F)F)c3)ncn2)c1)C1CC1 | · | 10µM* | ·
Cc1ccc(C)c(NC(=O)CSc2nnc3[nH]c(=O)cc(-c4ccccc4)n23)c1 | ? | -16% | 19%
COc1cc(CN(C(=O)c2cc3ccccc3oc2=O)C2CCS(=O)(=O)C2)cc(OC)c1OC (stereo not given) | ? | 8% | 7%
Nc1ccc2c(c1)CN1C(=O)c3ccccc3C1=N2 | -52%[25.1 µM] | 13µM* | -27%[25.2 µM]
COc1ccc2c(NC(=O)Nc3cccc(C(F)(F)F)n3)ccnc2c1 | · | -4%[57.5 µM] | ·
N#C/C(=C\c1ccc(-c2ccc(C(=O)O)cc2)o1)c1nc2ccccc2[nH]1 | ? | 45µM* | 38%
Cc1cccc(N2CCN(C(=O)c3cc4c(=O)[nH]c5ccc(C)cc5c4s3)CC2C)c1 (stereo not given) | -68% | ? | 13µM*
COC(=O)COc1ccc2oc(-c3ccc(OC)cc3)cc(=O)c2c1 | ? | 10% | 76%
Oc1cccc2cc(CNc3ccccc3F)cnc12 | · | 19% | ·
O=C(Nc1nccs1)C(c1cc(F)ccc1O)N1Cc2ccccc2C1=O (stereo not given) | · | -5% | ·
Cc1sc(NC(=O)Cc2ccc3c(c2)OCO3)nc1-c1ccc2c(c1)CCN2C(=O)c1ccccc1C(F)(F)F | · | 11%[57.5 µM] | ·
COc1ccc(OC)c(C2CC(=O)N(c3cccc(C)c3)C3=C2C(=O)OC3)c1 (stereo not given) | -20% | 16% | -25%
COc1ccc(NCc2cccn2-c2nnc(N3CCOCC3)s2)cc1OC | -6% | -24% | ?
COc1ccc(NS(=O)(=O)c2ccc3c(c2)CCCN3C(=O)C2CCC2)cc1OC | -29% | -16% | 1.8µM*
Cn1nnnc1Sc1ncnc2scc(-c3ccc(Cl)cc3)c12 | · | 0%[57.5 µM] | ·
CC(=O)c1[nH]c(C)c(C(=O)NCc2ccc(Cl)cc2)c1C | -50% | 0% | 16µM*
SMILES | HTT-AS promoter | NTMT1 inhibitor | HTT promoter inh
O=c1[nH]c2ccc(NCc3ccc(-c4ccccc4F)o3)cc2[nH]1 | -60% | 9% | 28µM*
C[C@@H]1O[C@@H](O[C@H]2[C@H](O[C@H]3[C@H](O[C@H]4CC[C@@]5(C)C(CC[C@]6(C)C5CC=C5[C@@H]7CC(C)(C)CC(=O)[C@]7(C)CC[C@]56C)[C@@]4(C)CO)O[C@H](C(=O)O)[C@@H](O)[C@@H]3O)O[C@H](CO)[C@H](O)[C@@H]2O)[C@H](O)[C@H](O)[C@H]1O (stereo not given in full) | · | -2%[12.6 µM] | ·
CNC(=O)COC(=O)NCCC1CCN(c2cccc(C)n2)CC1 | · | 2%[57.5 µM] | ·
Nc1nccn2c(C3CCC(C(=O)O)CC3)nc(-c3cc4cccc(Cl)c4[nH]3)c12 (stereo not given) | · | 35µM*! | ·
COc1c2c(cc3c1-c1c(cc4c(c1OC)OCO4)CC(C)C(C)C3)OCO2 (stereo not given) | · | 20%[29.8 µM] | ·
O=[N+]([O-])c1ccc(/C=N\O)o1 | -5% | 24%[57.5 µM] | 0%

Screens deposited in PubChem BioAssay by National Center for Advancing Translational Sciences (NCATS).
